Many of the other results were omitted from the sample, so hits are more common in it than they were.
IL1B secr inh = qHTS for Inhibitors of Inflammasome Signaling: IL-1-beta AlphaLISA Primary Screen. THP-1 LPS/ATP IL-1B secretion, AlphaLISA, 16 h; stronger effect = lower value. 4.7% of 360,000 active. activity change, % at 57.5 µM. AID 743279, 2014; in the data active = activity change below about -50%; inconclusive = mostly about -30% to -49%
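Secreted IL-1B measured by AlphaLISA bead assay after 16 h compound exposure of THP-1 cells; compounds (final up to 57.5 uM) added 1 h before LPS (250 ng/mL) and ATP (1.25 mM) stimulation; lower signal means less secretion.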
HT1080-NT tox = qHTS for induction of synthetic lethality in tumor cells producing 2HG: qHTS for the HT-1080-NT fibrosarcoma cell line. HT-1080-NT fibrosarcoma viability, CellTiter-Glo ATP luminescence, 48 h. Potency, µM (highest dose often 46.1 µM), inactives show at the highest dose activity, negative = less viability, usual class: cytotoxic. 1.6% of 360,000 active;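 note: NT is the 2HG producing partner of a matched IDH1 knockdown line; potency is the fitted concentration of half-maximal effect; 0% = DMSO-treated cells and -100% = media-only wells without cells; nearly all actives have a fitted effect of over 55% in size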
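Read-out is CellTiter-Glo luminescence after 10 minutes at room temperature, following 48 hours' compound treatment of HT-1080-NT cells (750 cells/well, RPMI, 5% FBS, 37 degrees C).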
DT40 TDP1 no CPT = qHTS for Inhibitors of human tyrosyl-DNA phosphodiesterase 1 (TDP1): qHTS in cells in absence of CPT; DT40 Tdp1-/- hTDP1 cells, no CPT, ATP luminescence, 48 h; Potency, µM (highest dose often 46.2 µM), without a hit: at the top dose activity change, negative = growth inhibition, hits mostly inhibitors; 15% of 420,000 active; AID 686978, 2013; note: potency is the fitted concentration of half-maximal effect; nearly all actives have a fitted effect of over 55% in size
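Chicken DT40 Tdp1-/- cells complemented with human TDP1, screened without camptothecin (DMSO vehicle only), 400 cells/well. Compounds pin-transferred, cells incubated at 37 °C for at least 48 hr. Growth read as ATP-dependent luminescence (CellTiter-Glo, 30 min at RT).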
DT40 TDP1 CPT = qHTS for Inhibitors of human tyrosyl-DNA phosphodiesterase 1 (TDP1): qHTS in cells in presence of CPT. chicken DT40 Tdp1-/-;hTDP1 cells + 20 nM CPT, ATP luminescence, 48 h. Potency, µM (series often up to 46.2 µM), for inactives: at the top dose activity change, negative = growth inhibition, most hits filed as inhibitors. 12% of 420,000 active; note: potency is the fitted concentration of half-maximal effect; nearly all actives have a fitted effect of over 55% in size
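Chicken DT40 Tdp1-/- cells complemented with human TDP1, 400 cells/well, exposed to compounds plus 20 nM camptothecin for at least 48 h at 37 C; viability read as ATP content by CellTiter-Glo luminescence.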
12-LOX inh = Primary qHTS assay for inhibitors of human arachidonate 12S-lipoxygenase (ALOX12): Round 2; Polyunsaturated fatty acid lipoxygenase ALOX12 (Homo sapiens), P18054; purified 12hLO, xylenol orange hydroperoxide absorbance; Potency, µM (series often up to 108 µM), without a hit: at the top dose activity change, negative = inhibition, usual class: inhibitors; 1.1% of 580,000 active; note: potency is the fitted concentration of half-maximal effect
Target sequence (P18054 whole entry, looked up): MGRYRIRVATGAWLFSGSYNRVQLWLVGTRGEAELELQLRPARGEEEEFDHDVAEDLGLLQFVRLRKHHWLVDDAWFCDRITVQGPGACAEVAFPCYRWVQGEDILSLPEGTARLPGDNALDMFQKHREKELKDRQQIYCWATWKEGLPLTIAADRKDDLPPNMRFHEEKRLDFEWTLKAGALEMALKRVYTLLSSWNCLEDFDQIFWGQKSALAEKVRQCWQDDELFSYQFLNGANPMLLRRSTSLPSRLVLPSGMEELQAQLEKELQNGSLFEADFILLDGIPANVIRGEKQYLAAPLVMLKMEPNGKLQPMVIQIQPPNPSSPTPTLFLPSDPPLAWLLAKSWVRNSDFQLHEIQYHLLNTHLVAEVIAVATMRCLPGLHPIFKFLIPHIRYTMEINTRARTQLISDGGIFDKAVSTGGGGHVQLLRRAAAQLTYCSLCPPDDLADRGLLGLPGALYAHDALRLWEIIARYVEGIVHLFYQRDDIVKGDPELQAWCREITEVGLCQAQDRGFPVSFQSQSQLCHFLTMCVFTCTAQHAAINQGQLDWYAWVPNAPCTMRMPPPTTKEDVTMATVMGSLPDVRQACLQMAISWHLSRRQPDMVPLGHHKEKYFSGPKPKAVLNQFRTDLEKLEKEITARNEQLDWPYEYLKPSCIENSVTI
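Purified human 12hLO (150 nM final) in 25 mM Hepes, 0.01% Triton X-100, pH 7.0 was preincubated 15 min at room temperature with compound. Then 40 uM arachidonic acid was added, 30 min. Hydroperoxide was read by Fe-XO absorbance ratio 573/405 nm.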
HT1080 IDH1KD tx = qHTS for induction of synthetic lethality in tumor cells producing 2HG: qHTS for the HT-1080-IDH1KD cell line. 2% of 360,000 active. AID 686971, 2013. Potency, µM (doses to about 46.1 µM), inactives show at the top dose activity, negative = toxicity, hits mostly cytotoxic. HT-1080 IDH1 knockdown viability, ATP luminescence, 48 h;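 note: potency is the fitted concentration of half-maximal effect; 0% = DMSO wells and -100% = cell-free medium wells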
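CellTiter-Glo luminescence after 48 h compound exposure at 37 degrees C of IDH1-knockdown HT-1080 cells in 5% FBS RPMI. %Activity scaled between DMSO wells and cell-free media wells, with curves fitted and assigned curve classes.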
The depositor's hits bear a star; [ ] = another dose, or the depositor's remark. Unless noted, calls come from the whole dose curve; as a rule, active = well fitted curve in the direction sought with a large enough effect; inconclusive = small, poorly fitted or top-dose-only effect, or another doubt; inactive = no such curve, though single readings can be large; an effect the other way counts as inactive or inconclusive. Unless noted, % is set by controls: 0 for no effect and ±100 for the full control effect.

For Cc1ccc(Cn2c(C3CCCN3c3nc(C)cs3)nc3cc(C(=O)NCCCO)ccc32)cc1 (stereo not given) the results were IL1B secr inh -3.1, HT1080-NT tox -4.7%, DT40 TDP1 no CPT 2.2%, DT40 TDP1 CPT -14.6%, 12-LOX inh -40.2% and HT1080 IDH1KD tx 5.8%.
`Cc1cc(C)n2nc(SC(C)C(=O)Nc3cc(Cl)ccc3Cl)nc2n1` (stereo not given) gave 12-LOX inh -0.4%.
`Cn1nc(CC(=O)NCc2ccc(F)cc2)c2ccccc2c1=O` gave IL1B secr inh 39.3, HT1080-NT tox 2.2%, DT40 TDP1 no CPT 18.4µM*, DT40 TDP1 CPT 13µM*, 12-LOX inh -0.8% and HT1080 IDH1KD tx -9.2%.
`N#CC1=C2SC=C(c3ccc(Br)cc3)N2CCCC1=O` gave IL1B secr inh -11.9, HT1080-NT tox -27.8%, DT40 TDP1 no CPT 23.1µM*, DT40 TDP1 CPT inconclusive, 12-LOX inh inconclusive and HT1080 IDH1KD tx -3.3%.
For CN(Cc1ccccc1)C(=C(Cl)Cl)/C(=C1/NCCN1C)[N+](=O)[O-] the results were IL1B secr inh 11.0, HT1080-NT tox 21.8%, DT40 TDP1 no CPT 8.9%, DT40 TDP1 CPT -7.6%, 12-LOX inh -17.8% and HT1080 IDH1KD tx 2.9%.
`C=CCN(c1ccccc1OC)S(=O)(=O)c1cccc(C(=O)OCC(=O)c2c[nH]c3ccccc23)c1` gave IL1B secr inh -1.6, HT1080-NT tox 1.0%, DT40 TDP1 no CPT 23.1µM*, DT40 TDP1 CPT inconclusive, 12-LOX inh -30.1% and HT1080 IDH1KD tx -12.8%.
For OCC1OC(n2cnc3c(NCc4ccco4)ncnc32)C(O)C1O (stereo not given) the results were IL1B secr inh inconclusive, HT1080-NT tox 11.6µM*, DT40 TDP1 no CPT 2.06µM*, DT40 TDP1 CPT 2.31µM*, 12-LOX inh -8.6% and HT1080 IDH1KD tx 11.6µM*.
COc1ccc(CCNC(=O)C(=O)NCc2cccs2)cc1OC was read as IL1B secr inh 28.5, HT1080-NT tox -18.2%, DT40 TDP1 no CPT 29.1µM*, DT40 TDP1 CPT inconclusive, 12-LOX inh -3.2% and HT1080 IDH1KD tx -5.6%.
For O=C(/C=C/c1ccc2c(c1)OCO2)NCCS(=O)(=O)N1CCN(c2ccc(F)cc2)CC1 the results were IL1B secr inh 3.4, HT1080-NT tox -29.8%, DT40 TDP1 no CPT -26.4%, DT40 TDP1 CPT inconclusive, 12-LOX inh -9.8% and HT1080 IDH1KD tx inconclusive.
`CCc1ccc(-c2nc3cc(NC(=O)c4ccc(C)c(C)c4)ccc3o2)cc1` gave DT40 TDP1 no CPT inconclusive, DT40 TDP1 CPT inconclusive and 12-LOX inh -6.4%.
Screening COc1ccc(-c2noc(CN(C(=O)c3ccccc3Cl)C(C)C)n2)cc1 returned DT40 TDP1 no CPT 18.4µM*, DT40 TDP1 CPT 25.9µM* and 12-LOX inh -5.3%.
`O=c1c2c3c(sc2ncn1-c1ccc(Br)cc1)CCCC3` gave 12-LOX inh -13.7%.

Assay outcomes from PubChem BioAssay.
